A number with no mark means an inactive call. The source made the active and inactive calls. Calls follow the shape of the dose curve; as a rule, active = well fitted curve in the direction sought with a large enough effect in the repeat runs; inconclusive = weak or mixed curves; inactive = flat fitted curve, though single readings scatter.
assay: qHTS assay to test for compound auto fluorescence at 460 nm (blue) in HEK293 cell free culture (AID 720681); settings: cell-free medium, autofluorescence 405/460 nm (blue); series mostly up to 91.3 µM; fluorescence, % of fluorescent control: at the top concentration
Description: U.S. Tox21 Program National Center for Advancing Translational Sciences [NCATS] NIH Chemical Genomics Center [NCGC] U.S. Environmental Protection Agency [EPA] National Institutes of Environmental Health Sciences [NIEHS] National Toxicology Program [NTP] U.S. Food and Drug Administration [FDA] Tox21 Assay Overview: Compound auto fluorescence often interferes with screening of the compound library against various biological targets and signaling pathways. Some of these compounds may have fluorophoric properties. Such properties may interfere with the assay outputs resulting in false positives and/or negatives. To decrease such complications and ensure the compound activities are relevant in terms of biological response, the Tox21 10K compound library was screened for auto fluorescence. From the fluorophores used as reporter signals in our screening assays, the auto fluorescence equivalencies of compounds against three fluorophores have been evaluated: Triamterene, Fluorescein and Rose Bengal sodium for blue, green and red fluorescence, respectively. The fluorescence intensities were measured using Excitation/Emission wavelengths at 405/460nm, 485/535nm and 540/590nm for blue, green and red labels, respectively. This assay includes the blue fluorescence data.
Tox21 Assay Protocol Summary: 5 uL of culture medium (DMEM containing 10% FBS) per well was dispensed into black wall/clear bottom 1536-well plates using a Multidrop Combi Dispenser (ThermoFisher Scientific, Waltham, MA). After 23 nL compound or DMSO vehicle was transferred into assay plate by a pintool work station (Kalypsys, San Diego, CA), fluorescence intensities in the assay plates were measured by an Envision (PerkinElmer, Shelton, CT) plate reader using three labels for measuring blue, green and red fluorescence at […] 460, 535 and 590nm respectively.
% is scaled to controls: 0 for no effect and ±100 for the full control effect.

| Structure (SMILES) | fluorescence, % of fluorescent control | outcome |
| --- | --- | --- |
| O=C(NC(=O)c1c(F)cccc1F)Nc1cc(Cl)c(F)c(Cl)c1F | -0.0774% |  |
| CCCN1CCC[C@@H]2Cc3[nH]ncc3C[C@H]21 | -0.0861% [at 46 µM] |  |
| CCC(C(N)=O)N1CCCC1=O (stereo not given) | -0.0337% [at 46 µM] |  |
| N[C@@H](Cc1ccc(Oc2cc(I)c(O)c(I)c2)c(I)c1)C(=O)O | 0.0362% [at 46 µM] |  |
| CCNP(=S)(OC)O/C(C)=C/C(=O)OC(C)C (stereo not given) | 0.0008% |  |
| CCc1cc(OC)c(C[C@H](C)N)cc1OC | -0.144% [at 95.7 µM] |  |
| O=C(NC(O)C(Cl)(Cl)Cl)NC(O)C(Cl)(Cl)Cl (stereo not given) | 0.21% [at 46 µM] |  |
| CC[C@H](O)C(C[C@H](C)N(C)C)(c1ccccc1)c1ccccc1 | 0.0511% [at 95.7 µM] |  |
| CC(C)(C)NC[C@H](O)c1ccc(O)cc1Cl | 0.0279% [at 46 µM] |  |
| CCOP(=O)(CN(CCO)CCO)OCC | 0.109% |  |
| COP(=O)(OC)O/C(C)=C/C(=O)N(C)C | -0.146% |  |
| C[C@H](CN1CCOCC1)C(C(=O)N1CCCC1)(c1ccccc1)c1ccccc1 | -0.179% [at 95.7 µM] |  |
| CCCN1CCC[C@@H]2Cc3nc(N)ncc3C[C@H]21 | 0.139% [at 46 µM] |  |
| COC(=O)c1ccc(CBr)cc1 | 0.302% [at 95.7 µM] |  |
| CCCCCCCCSC(=O)Oc1cc(Cl)nnc1-c1ccccc1 | 0.0099% |  |
| Cn1c(N)nc2c3cccnc3ccc21 | 0.0156% |  |
| CC(O)CCl (stereo not given) | 0.0517% |  |
| CCOC(=O)Nc1cccc(OC(=O)Nc2ccccc2)c1 | -0.108% |  |
| NNCc1ccccc1 | 0.0652% [at 95.7 µM] |  |
| CCC1(c2cccc(O)c2)CCCCN(C)C1 (stereo not given) | 0.0294% [at 18.6 µM] |  |

| Structure (SMILES) | fluorescence, % of fluorescent control | outcome |
| --- | --- | --- |
| CCCCOC(C)=O | -0.0561% [at 95.7 µM] |  |
| CCCCCCC(=O)CCCCCC/C=C/C[C@@H](O)[C@H](O)[C@@](N)(CO)C(=O)O |  | inactive |
| CN(C)C1CCCCC1 | 0.0382% |  |
| O=P(O)(O)c1ccccc1 | -0.0004% |  |
| C#CC(C)(C)O | -0.0003% [at 95.7 µM] |  |
| C=C(C)[C@H]1CN[C@H](C(=O)O)[C@H]1CC(=O)O | -0.105% [at 46 µM] |  |
| CC(C)[C@]12CC(=O)[C@H](C)[C@H]1C2 | 0.196% |  |
| Cn1c(CCCC(=O)O)nc2cc(N(CCCl)CCCl)ccc21 | 0.0895% [at 46 µM] |  |
| CC(C)(C)C(=O)Cl | -0.0538% [at 95.7 µM] |  |
| C[C@@H](N)[C@@H](O)c1ccccc1 | -0.0641% [at 18.6 µM] |  |
| CC1=C2[C@H]3OC(=O)[C@@H](C)[C@@H]3CC[C@@]2(C)C=CC1=O | -0.108% [at 46 µM] |  |
| CCSC(=O)Cl | 0.0226% [at 95.7 µM] |  |
| CC1N=C(N)OC1c1ccccc1 (stereo not given) | -0.0701% |  |
| CCCC(C)C1(CC)C(=O)N=C(S)NC1=O (stereo not given) | -0.0246% [at 46 µM] |  |
| NC(=O)CS(=O)C(c1ccccc1)c1ccccc1 (stereo not given) | 0.194% [at 46 µM] |  |
| CC(=O)CN(CC(C)=O)N=O | 3.09% |  |
| Cc1ccc(-c2nc3ccc(C)cn3c2CC(=O)N(C)C)cc1 | 1.84% [at 46 µM] |  |
| CCCCS(=O)(=O)Cl | 0.0146% |  |
| CCC(=O)OC1(c2ccccc2)CCN(C)CC1 | -0.189% [at 95.7 µM] |  |
| CCOc1cc(OP(=S)(OC)OC)nc(CC)n1 | 0.0391% |  |

Source: PubChem BioAssay (Tox21)
